# Measurements reported in the supplement of paper PMC7411054.
# Counter-ions that a name gives are not always drawn.
# Key:
# Details in all cases: treatment time: 24 h
# WPMY1-GM130-SQSTM1 [1] = test: lowest phenotypically active concentration; higher = less potent
# Summary of the method: (§1)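 Two criteria together defined phenotypic activity: deviation and reproducibility. Deviation meant ≥3 of 4 wells beyond the 95th percentile of Euclidean distances in solvent control wells, and reproducibility meant a median replicate Pearson correlation above the 95th percentile of non-replicates. Wells had been treated for 24 h at 0.3, 1, 3 or 9 µM in fifteen gene-edited A549, HepG2 and WPMY1 reporter lines before live imaging.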
# A549-ACTB-RAB5A = test: phenotypically active (imaging signature differs from DMSO and reproducible) at any of 0.3-9 uM (binary (1 = active, 0 = inactive)); higher = active
# Summary of the method: as §1
# A549-CANX-COX4 = test: as above
# Summary of the method: as §1
# A549-GM130-SQSTM1 = test: as above
# Summary of the method: as §1
# A549-TP53BP1-CLTA = test: as above
# Summary of the method: as §1
# A549-TUBA1B-RELA = test: as above
# Summary of the method: as §1
# HepG2-ACTB-RAB5A = test: as above
# Summary of the method: as §1
# HepG2-CANX-COX4 = test: as above
# Summary of the method: as §1
# HepG2-GM130-SQSTM1 = test: as above
# Summary of the method: as §1
# HepG2-TP53BP1-CLTA = test: as above
# Summary of the method: as §1
# HepG2-TUBA1B-RELA [2] = test: as above
# Summary of the method: as §1
# WPMY1-ACTB-RAB5A [3] = test: as above
# Summary of the method: as §1
# WPMY1-CANX-COX4 [4] = test: as above
# Summary of the method: as §1
# WPMY1-GM130-SQSTM1 [5] = test: as above
# Summary of the method: as §1
# WPMY1-TP53BP1-CLTA = test: as above
# Summary of the method: as §1
# WPMY1-TUBA1B-RELA [6] = test: as above
# Summary of the method: as §1
# HepG2-TUBA1B-RELA [7] = test: lowest phenotypically active concentration; higher = less potent
# Summary of the method: as §1
# WPMY1-ACTB-RAB5A [8] = test: as above
# Summary of the method: as §1
# WPMY1-CANX-COX4 [9] = test: as above
# Summary of the method: as §1
# WPMY1-TUBA1B-RELA [10] = test: as above
# Summary of the method: as §1
Structure (SMILES),lowest phenotypically active concentration (WPMY1-GM130-SQSTM1 [1]) [µM],phenotypically active (A549-ACTB-RAB5A),phenotypically active (A549-CANX-COX4),phenotypically active (A549-GM130-SQSTM1),phenotypically active (A549-TP53BP1-CLTA),phenotypically active (A549-TUBA1B-RELA),phenotypically active (HepG2-ACTB-RAB5A),phenotypically active (HepG2-CANX-COX4),phenotypically active (HepG2-GM130-SQSTM1),phenotypically active (HepG2-TP53BP1-CLTA),phenotypically active (HepG2-TUBA1B-RELA [2]),phenotypically active (WPMY1-ACTB-RAB5A [3]),phenotypically active (WPMY1-CANX-COX4 [4]),phenotypically active (WPMY1-GM130-SQSTM1 [5]),phenotypically active (WPMY1-TP53BP1-CLTA),phenotypically active (WPMY1-TUBA1B-RELA [6]),lowest phenotypically active concentration (HepG2-TUBA1B-RELA [7]) [µM],lowest phenotypically active concentration (WPMY1-ACTB-RAB5A [8]) [µM],lowest phenotypically active concentration (WPMY1-CANX-COX4 [9]) [µM],lowest phenotypically active concentration (WPMY1-TUBA1B-RELA [10]) [µM]
O=c1c(O)c(-c2ccc(O)c(O)c2)oc2cc(O)cc(O)c12 [Quercetin],9,0 (inactive),0 (inactive),0 (inactive),0 (inactive),0 (inactive),0 (inactive),0 (inactive),0 (inactive),0 (inactive),0 (inactive),0 (inactive),0 (inactive),1 (active),0 (inactive),0 (inactive),,,,
CC(C)[C@H](N)C(=O)OCC(CO)OCn1cnc2c(=O)[nH]c(N)nc21 (stereo partly specified) [valganciclovir],1,0 (inactive),0 (inactive),0 (inactive),0 (inactive),0 (inactive),0 (inactive),0 (inactive),0 (inactive),0 (inactive),0 (inactive),0 (inactive),0 (inactive),1 (active),0 (inactive),0 (inactive),,,,
O=S(=O)(NCCCCCCc1ccccc1)c1cccc2c(Cl)cccc12,,0 (inactive),0 (inactive),0 (inactive),0 (inactive),0 (inactive),0 (inactive),0 (inactive),0 (inactive),0 (inactive),1 (active),1 (active),1 (active),0 (inactive),0 (inactive),0 (inactive),≤ 0.3,≤ 0.3,≤ 0.3,
COC(=O)[C@@H]1[C@H]2C[C@H]3c4[nH]c5ccccc5c4CCN3C[C@@H]2CC[C@@H]1O [Yohimbine hydrochloride],9,0 (inactive),0 (inactive),0 (inactive),0 (inactive),0 (inactive),0 (inactive),0 (inactive),0 (inactive),0 (inactive),0 (inactive),0 (inactive),0 (inactive),1 (active),0 (inactive),0 (inactive),,,,
CCCN[C@H]1CCc2nc(N)sc2C1 [pramipexole],9,0 (inactive),0 (inactive),0 (inactive),0 (inactive),0 (inactive),0 (inactive),0 (inactive),0 (inactive),0 (inactive),0 (inactive),0 (inactive),0 (inactive),1 (active),0 (inactive),0 (inactive),,,,
COC(=O)C1=C(C)NC(C)=C(C(=O)OCCN(C)Cc2ccccc2)C1c1cccc([N+](=O)[O-])c1 (stereo unspecified) [nicardipine],9,0 (inactive),0 (inactive),0 (inactive),0 (inactive),0 (inactive),0 (inactive),0 (inactive),0 (inactive),0 (inactive),0 (inactive),0 (inactive),0 (inactive),1 (active),0 (inactive),0 (inactive),,,,
c1ccc(-c2cnn3cc(-c4ccc(OCCN5CCOCC5)cc4)cnc23)cc1,,0 (inactive),0 (inactive),0 (inactive),0 (inactive),0 (inactive),0 (inactive),0 (inactive),0 (inactive),0 (inactive),1 (active),0 (inactive),0 (inactive),0 (inactive),0 (inactive),0 (inactive),3,,,
Oc1cc(O)cc(/C=C/c2ccc(O)c(O)c2)c1 [Piceatannol],3,0 (inactive),0 (inactive),0 (inactive),0 (inactive),0 (inactive),0 (inactive),0 (inactive),0 (inactive),0 (inactive),0 (inactive),1 (active),0 (inactive),1 (active),0 (inactive),1 (active),,9,,9
CNC(=O)c1ccc(C)c(-n2c(C)cc(OCc3ccc(F)cc3F)c(Br)c2=O)c1,,0 (inactive),0 (inactive),0 (inactive),0 (inactive),0 (inactive),0 (inactive),0 (inactive),0 (inactive),0 (inactive),0 (inactive),1 (active),0 (inactive),0 (inactive),0 (inactive),0 (inactive),,1,,
NCCCCNS(=O)(=O)c1ccc2c(Cl)cccc2c1 [W-13 hydrochloride],9,0 (inactive),0 (inactive),0 (inactive),0 (inactive),0 (inactive),0 (inactive),0 (inactive),0 (inactive),0 (inactive),0 (inactive),1 (active),1 (active),1 (active),0 (inactive),1 (active),,9,9,9
O=c1cc(-c2ccc(O)cc2)oc2cc(O)cc(O)c12 [Apigenin],9,0 (inactive),0 (inactive),0 (inactive),0 (inactive),0 (inactive),0 (inactive),0 (inactive),1 (active),1 (active),1 (active),0 (inactive),0 (inactive),1 (active),1 (active),1 (active),9,,,9
NS(=O)(=O)C#Cc1ccccc1 [pifithrin-mu],9,0 (inactive),0 (inactive),0 (inactive),0 (inactive),0 (inactive),0 (inactive),0 (inactive),1 (active),0 (inactive),0 (inactive),0 (inactive),0 (inactive),1 (active),0 (inactive),1 (active),,,,9
Cn1cnc(N)c2ncnc1-2 [3-Methyladenine],,0 (inactive),0 (inactive),0 (inactive),0 (inactive),0 (inactive),0 (inactive),0 (inactive),0 (inactive),0 (inactive),0 (inactive),1 (active),0 (inactive),0 (inactive),0 (inactive),0 (inactive),,1,,
COc1ccnc(CS(=O)c2nc3cc(OC(F)F)ccc3[nH]2)c1OC (stereo unspecified) [pantoprazole],,0 (inactive),0 (inactive),0 (inactive),0 (inactive),0 (inactive),0 (inactive),0 (inactive),0 (inactive),0 (inactive),0 (inactive),1 (active),0 (inactive),0 (inactive),0 (inactive),0 (inactive),,≤ 0.3,,
C#CCN[C@@H]1CCc2ccccc21 [rasagiline],9,0 (inactive),0 (inactive),0 (inactive),0 (inactive),0 (inactive),0 (inactive),0 (inactive),0 (inactive),1 (active),1 (active),0 (inactive),0 (inactive),1 (active),1 (active),0 (inactive),9,,,
CCN1C(=O)NC(c2ccccc2)C1=O (stereo unspecified) [ethotoin],,0 (inactive),0 (inactive),0 (inactive),0 (inactive),0 (inactive),0 (inactive),0 (inactive),0 (inactive),0 (inactive),0 (inactive),1 (active),1 (active),0 (inactive),0 (inactive),0 (inactive),,3,3,
O=C1CCc2ccc(OCCCCN3CCN(c4cccc(Cl)c4Cl)CC3)cc2N1 [aripiprazole],≤ 0.3,0 (inactive),0 (inactive),0 (inactive),0 (inactive),0 (inactive),0 (inactive),0 (inactive),0 (inactive),0 (inactive),0 (inactive),0 (inactive),0 (inactive),1 (active),0 (inactive),0 (inactive),,,,
CN(C)CCOC(c1ccccc1)c1ccccc1 [diphenhydramine],9,0 (inactive),0 (inactive),0 (inactive),0 (inactive),0 (inactive),0 (inactive),0 (inactive),0 (inactive),0 (inactive),0 (inactive),1 (active),1 (active),1 (active),1 (active),1 (active),,9,9,9
CC(C)C[C@H](NC(=O)OCC1c2ccccc2-c2ccccc21)C(=O)O,,0 (inactive),0 (inactive),0 (inactive),0 (inactive),0 (inactive),0 (inactive),0 (inactive),0 (inactive),0 (inactive),0 (inactive),1 (active),0 (inactive),0 (inactive),0 (inactive),0 (inactive),,9,,
C[C@]12CC[C@@H]3c4ccc(O)cc4CC[C@H]3[C@@H]1CC[C@@H]2OC(=O)CCC1CCCC1 [estradiol cypionate],9,0 (inactive),0 (inactive),0 (inactive),0 (inactive),0 (inactive),0 (inactive),0 (inactive),0 (inactive),0 (inactive),0 (inactive),0 (inactive),0 (inactive),1 (active),0 (inactive),0 (inactive),,,,
Nc1ncnc2c1c(COc1cccc(Cl)c1)nn2C1CCOCC1,,0 (inactive),0 (inactive),0 (inactive),0 (inactive),0 (inactive),0 (inactive),0 (inactive),0 (inactive),1 (active),0 (inactive),0 (inactive),0 (inactive),0 (inactive),0 (inactive),0 (inactive),,,,
CC1(C)CC(=O)c2c(S(C)(=O)=O)sc(Cl)c2C1,3,0 (inactive),0 (inactive),0 (inactive),0 (inactive),0 (inactive),0 (inactive),0 (inactive),1 (active),0 (inactive),0 (inactive),0 (inactive),0 (inactive),1 (active),0 (inactive),0 (inactive),,,,
